Measured values taken from PubChem BioAssay AID1159580 (chemical genetic matrix, 2015).
In all, about 5,500 compounds went through this assay and about 2,000 (36%) were called active. Another 18% or so got no clear call; they are omitted. No stated cut-off is given here; in the data, active means normalized growth mostly below about 0.91 (no sharp cut-off); inconclusive means no clear call, values can overlap the other calls; inactive means mostly above about 0.92. This is one part of the list.

Assay: chemical genetic growth profiling, strain panel (AID 1159580);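 further: tested at 20 µM; growth read once vehicle control cultures reached saturation at 30 °C; 1 = growth at the plate median or of vehicle wells; lower values mean less growth of the strain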
Details: S. cerevisiae deletion strains, growth OD

Measured: normalized growth

COc1cccc(-c2cc(=O)c3ccccc3o2)c1N
active: locus YNL224C, strain SQS1, hits give low values 0.907 | locus YOR083W, strain WHI5 (second series), hits give low values 0.807
inactive: locus YAL040C, strain CLN3, hits give low values 0.905 | locus YCL061C, strain MRC1 (second series), hits give low values 1 | locus YDR363W, strain ESC2, hits give low values 1.04 | locus YER002W, strain NOP16, hits give low values 1.02 | locus YJR075W, strain HOC1, hits give low values 0.992 | locus YMR263W, strain SAP30, hits give low values 0.997 | locus YMR307W, strain GAS1, hits give low values 0.992 | locus YNL175C, strain NOP13, hits give low values 0.922 | locus YNL197C, strain WHI3, hits give low values 0.937 | locus YNL322C, strain KRE1, hits give low values 1.01 | locus YPL055C, strain LGE1, hits give low values 1.01
